MBD2 DNA inh: inhibitors of human MBD2 binding to methylated oligonucleotide; Q9UBB5; TR-FRET; inhibition, % at 4.4 µM; hit rate 0.31% among 370,000; in the data active = inhibition above about 13%
Target sequence (Q9UBB5 whole entry, looked up): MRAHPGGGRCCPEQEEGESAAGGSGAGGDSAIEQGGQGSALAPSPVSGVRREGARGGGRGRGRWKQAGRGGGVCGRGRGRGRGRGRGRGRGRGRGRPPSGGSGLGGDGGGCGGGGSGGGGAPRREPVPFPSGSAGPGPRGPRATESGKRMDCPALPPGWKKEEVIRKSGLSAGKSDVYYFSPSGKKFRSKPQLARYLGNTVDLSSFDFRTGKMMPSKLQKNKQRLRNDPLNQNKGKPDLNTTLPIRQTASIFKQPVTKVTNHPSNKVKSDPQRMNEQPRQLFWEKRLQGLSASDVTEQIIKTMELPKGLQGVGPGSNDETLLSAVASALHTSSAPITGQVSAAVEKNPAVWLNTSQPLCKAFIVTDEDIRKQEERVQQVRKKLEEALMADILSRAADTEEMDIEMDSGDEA
LEDGF integ inh: blocks HIV-1 LEDGF/p75-dependent DNA integration; inhibition, % at 3.7 µM; hit rate 0.64% among 370,000; TR-FRET IN-LEDGF/p75 DNA integration, Eu/Cy5;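 active = inhibition above the screen-wide mean plus 3 SD, cut at about 13% in these data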;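 note: signal is the Cy5 over europium emission ratio at 671 and 618 nm; 0% = plate median of compound wells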
Casp6 inh: inhibitors of human caspase-6; purified caspase-6, Z-VEID-R110 cleavage fluorescence; inhibition, % at 12.5 µM; hit rate 0.53% among 350,000;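 active = mean inhibition across replicates at least about 35%, with every replicate also reaching that limit, limit read from the data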;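 note: 0% = median of neutral control wells and 100% = no fluorescence left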
UHRF1 binding: human UHRF1 methylated DNA binding inhibitors | inhibition, % at 4.4 µM | UHRF1 binding to methylated oligo, TR-FRET | hit rate 0.75% among 370,000 | Q96T88; in the data active = inhibition above about 21%;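 note: UHRF1 SRA domain binding a hemimethylated CpG hairpin DNA probe; 0% = median of test compound wells and 100% = reference inhibitor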
IN multimer up: counter-screen for LEDGF/p75 integration inhibitors: HIV-1 integrase multimerization activators | hit rate 17% among 2,000 | activation, % at 7.7 µM | shares compounds with LEDGF integ inh | TR-FRET HIV-1 integrase multimerization, biochemical | AID 1053131; in the data active = activation above about 8.9%
TRFRET interf: TR-FRET optical interference, LEDGF/p75 integration counter-screen. inhibition, % at 7.7 µM. shares compounds with LEDGF integ inh. TR-FRET optical interference counterscreen, HIV-1 IN multimerization. AID 1053135. 2,000 tested, under 10 active;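 active = inhibition above the mean over all tested compounds plus 3 SD, which no compound reached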;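 note: 0% = integrase with antibodies and DMSO and 100% = antibodies without integrase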
IN-LEDGF confirm: confirmation of HIV-1 LEDGF/p75-dependent integration inhibitors. shares compounds with LEDGF integ inh. inhibition, % at 3.7 µM. AID 1053136. TR-FRET LEDGF/p75-dependent HIV-1 integration, biochemical. hit rate 36% among 2,000; in the data active = inhibition above about 14%
Numbers without * were called inactive; x = not tested or not shown. Hits are enriched below; roughly 1.4% of the tested compounds scored in any of these assays.

SMILES	MBD2 DNA inh	LEDGF integ inh	Casp6 inh	UHRF1 binding	IN multimer up	TRFRET interf	IN-LEDGF confirm
CO[C@@H]1CN(C)C(=O)c2ccc(NC(=O)Nc3cc(F)ccc3F)cc2OC[C@H](C)N(C)C[C@H]1C	x	x	-24	x	x	x	x
N#Cc1ccc(C(=O)N(Cc2ccccc2)c2ccccc2)cc1	-3	14*	3	0	-2	11	-4
CCOC(=O)CCCCC(=O)c1[nH]c(=O)[nH]c1CSc1nc(C)cc(C)n1	5	26*	x	4	-1	4	19*
CC(C)NC(=O)c1cccc2c(-c3ccc(F)c(F)c3)coc12	8	-5	16	2	x	x	x
CCOC(=O)CCCCC(=O)c1[nH]c(=O)[nH]c1CSc1nc2ccccc2[nH]1	-2	7	x	-1	x	x	x
COc1ccc(OC)c(Nc2nnc(C)c(=O)[nH]2)c1	1	-4	1	3	x	x	x
Cn1c(=O)c2c(nc(SCc3ccc(C(=O)O)cc3)n2C)n(C)c1=O	-4	14*	12	0	-3	13	8
CC(=O)Nc1cc2c(cc1[N+](=O)[O-])-c1ccccc1C2=NO	-8	15*	-1	-4	0	1	1
CCNc1ccc(Br)cc(C(=O)/C=C/c2ccc3c(c2)OCO3)c1=O	3	23*	x	6	1	-6	41*
C[C@@H]1CCCCO[C@@H](CN(C)C(=O)Cc2ccccc2)[C@@H](C)CN([C@H](C)CO)C(=O)c2cc(NS(=O)(=O)c3ccc(F)cc3)ccc2O1	x	x	-1	x	x	x	x
O=C(NCc1ccco1)c1ccc(S(=O)(=O)N2CCOCC2)cc1	0	14*	x	12	2	-8	20*
COc1cc(N)c2ncccc2c1Cl	-19	44*	56*	5	-1	3	6
Cc1nccn1CC1CCc2c(c3ccccc3n2C)C1=O (configuration not stated)	1	1	1	0	x	x	x
O=C1c2cccc(Sc3ccccc3)c2C(=O)c2c(Sc3ccccc3)cccc21	10	14*	10	24*	3	-11	-7
CNC(=O)Cn1ncc2c(C)n(Cc3ccc(C)cc3)c(C)c2c1=O	2	0	x	-1	x	x	x
CCn1c(=O)c(C(=O)CN2CCN(S(=O)(=O)c3cc(C)ccc3C)CC2)c(N)n(Cc2ccccc2)c1=O	0	50*	1	-2	1	-6	-5
Cc1c2ccccc2nc2c(F)c(NCCO)c(F)c(F)c12	-10	14*	x	-16	5	-19	3
CSc1nsc(SCC(=O)Nc2ccc(C(C)=O)cc2)n1	1	0	x	0	x	x	x
C[C@@H]1CN([C@H](C)CO)C(=O)c2cc(NC(=O)CCN3CCOCC3)ccc2O[C@H]1CN(C)C(=O)Nc1ccc(C(F)(F)F)cc1	x	x	4	x	x	x	x
O=C(O)c1ccc(NC2OC[C@@H](O)[C@H](O)[C@H]2O)cc1 (some centres not stated)	4	18*	24	52*	0	-1	-2
COc1ccc(NC(=O)N2CCCCN3[C@@H](CO)[C@@H](c4ccc(-c5ccccc5C)cc4)[C@@H]3C2)cc1	x	x	0	x	x	x	x
O=C(C[C@H]1C[C@H]2c3cc(NC(=O)C4CCOCC4)ccc3O[C@H]2[C@H](CO)O1)NCC1CC1	x	x	0	x	x	x	x
CN1[C@@H]2c3ccc(C4=CCCC4)c(=O)n3C[C@H]1[C@H](CO)[C@H]2C(=O)NC1Cc2ccccc2C1	x	x	-1	x	x	x	x
COc1cc(/C=N/Nc2ccc(C(=O)O)cc2)cc(OC)c1OC	3	3	9	-3	x	x	x
O=C(Nc1ccccn1)C1CCN(S(=O)(=O)c2ccc3c(c2)OCCCO3)CC1	0	5	0	-2	x	x	x
SMILES	MBD2 DNA inh	LEDGF integ inh	Casp6 inh	UHRF1 binding	IN multimer up	TRFRET interf	IN-LEDGF confirm
O=C(C[C@@H]1C=C[C@@H](NS(=O)(=O)c2cccc(F)c2)[C@@H](CO)O1)N1CCCCC1	x	x	0	x	x	x	x
C[C@H]1CCCCO[C@@H](CN(C)C(=O)Nc2ccc3c(c2)OCO3)[C@@H](C)CN([C@@H](C)CO)C(=O)c2cc(NC(=O)c3ccncc3)ccc2O1	x	x	-1	x	x	x	x
O=C(C[C@H]1C[C@H]2c3cc(NC(=O)Nc4ccc(C(F)(F)F)cc4)ccc3O[C@H]2[C@@H](CO)O1)NCc1ccc2c(c1)OCO2	x	x	0	x	x	x	x
O=C1C(O)=C(O)C(=O)c2ccccc21	-1	16*	30	7	3	-10	41*
Cn1c2ccccc2c(=O)c2c(=O)n(C3CCCCCC3)c(C3CCCCC3)nc21	-4	2	2	1	x	x	x
COC(=O)CSc1nnnn1-c1cccc2ccccc12	3	23*	2	-1	-1	5	2
COc1c(/C=C2\SC(=Nc3ccccc3Cl)NC2=O)cccc1[N+](=O)[O-]	2	-1	-1	1	x	x	x
CN1C2=N[C@@H](c3ccc(Br)cc3)CC(=O)N2/C(=C\c2ccccc2)[C@@H]1c1ccccc1	5	-5	x	-1	x	x	x
CCc1nc(NCc2cccs2)c2nnn(Cc3ccccc3)c2n1	3	16*	-3	-2	0	-1	8
O=C(NN=Cc1ccc(O)cc1)C(=O)NN=Cc1ccc(O)cc1	-4	-4	0	-2	x	x	x
N#CCSc1ccccc1NC(=O)COc1ccc(-c2nnco2)cc1	3	14*	4	0	-2	8	-5
Cc1noc(C)c1NC(=O)N(C)C[C@@H]1Oc2ccc(NS(=O)(=O)c3ccccc3)cc2C(=O)N([C@@H](C)CO)C[C@@H]1C	x	x	0	x	x	x	x
CO[C@H]1CN(C)C(=O)c2ccc(NC(C)=O)cc2OC[C@H](C)N(Cc2ccncc2)C[C@@H]1C	x	x	-2	x	x	x	x
Oc1cccc(/C=N/NC(=S)NCCN2CCOCC2)c1O	5	79*	5	30*	5	-26	-5
C=CCN(c1ccccc1Cl)S(=O)(=O)c1cccc(C(=O)NCCc2ccc(OC)cc2)c1	-3	90*	x	-1	-1	2	-9
O=C(CCN1CCCCC1)NNC(=O)C12CC3CC(CC(C3)C1)C2	-3	89*	-2	-2	1	-3	6
CCOC(=O)C(C)Sc1ccc2nnc(-c3ccc(F)cc3)n2n1 (configuration not stated)	-2	15*	x	-1	4	-19	3
CCCC#Cc1ccc2c(c1)O[C@H](CN(C)C(=O)COC)[C@@H](C)CN([C@@H](C)CO)S2(=O)=O	x	x	2	x	x	x	x

Bioassay records: PubChem, several laboratories
